Settings in all cases: mRNA level, 48 h; actives raise or lower the signal
Read-out in assay [1]: Apoptosis regulator Bcl-2 (Homo sapiens) (UniProt P10415)
Description: LTEA_HepaRG_BCL2: Life Technologies and Expression Analysis (LTEA) Assay for Bcl-2 gene using HepaRG (AID 2283475). A digest of the protocol: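 Plated human HepaRG cells are exposed to test chemicals for 48 h across eight concentrations from 100 uM downward in half-log steps (0.5% DMSO). BCL2 expression is then measured by qRT-PCR with housekeeping normalisation and fitted bidirectionally against vehicle.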

Read-out in assay [2]: Bcl-2 (BID) gene, BID (gene 637)
The assay is described as follows: LTEA_HepaRG_BID: Life Technologies and Expression Analysis (LTEA) Assay for Bcl-2 (BID) gene using HepaRG (AID 2283476). An outline of the steps:
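Cells are plated, cultured 48 h, switched to serum-free induction medium, then dosed 48 h (100 uM top, half-log steps, 0.5% DMSO). RNA is isolated and BID expression read by qRT-PCR.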

Read-out in a further assay: Caspase-3 (Homo sapiens) (UniProt P42574)
Description: LTEA_HepaRG_CASP3: Life Technologies and Expression Analysis (LTEA) Assay for cysteine-aspartic acid protease (CASP3) using HepaRG (AID 2283477). A digest of the protocol: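 In HepaRG liver cells dosed for 48 h at up to 100 uM (eight-point, duplicate), CASP3 expression changes are scored by qRT-PCR. Activity is fitted in both directions with 0.5% DMSO as baseline.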

Read-out in assay [3]: Cytochrome P450 (CYP1A2), CYP1A2 (gene 1544)
Description: LTEA_HepaRG_CYP1A2: Life Technologies and Expression Analysis (LTEA) Assay for Cytochrome P450 (CYP1A2) using HepaRG (AID 2283479). An outline of the steps:
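Assesses CYP1A2 mRNA in human HepaRG liver cells after 48 h chemical exposure at up to 100 uM. Values come from qRT-PCR with bidirectional curve fitting relative to DMSO.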

Read-out in assay [4]: cysteine-aspartic acid protease (CASP8), CASP8 (gene 841)
The assay is described as follows: LTEA_HepaRG_CASP8: Life Technologies and Expression Analysis (LTEA) Assay for cysteine-aspartic acid protease (CASP8) using HepaRG (AID 2283480). A digest of the protocol:
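qRT-PCR readout of CASP8 mRNA, normalized to three housekeeping genes, after 48 h chemical exposure of HepaRG cells; 8-point half-log series, top 100 uM, 0.5% DMSO vehicle. Bidirectional curve fitting against DMSO baseline.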

Read-out in assay [5]: Cytochrome P450 (CYP2B6), CYP2B6 (gene 1555)
Description: LTEA_HepaRG_CYP2B6: Life Technologies and Expression Analysis (LTEA) Assay for Cytochrome P450 (CYP2B6) using HepaRG (AID 2283481). An outline of the steps: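 Using 48 h treatment of HepaRG cells in serum-free induction medium, concentrations spanned half-log steps from 100 uM in 0.5% DMSO vehicle. CYP2B6 mRNA induction or loss is scored by qRT-PCR against DMSO.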

Read-out in assay [6]: Cytochrome P450 2C19 (Homo sapiens) (UniProt P33261)
Description: LTEA_HepaRG_CYP2C19: Life Technologies and Expression Analysis (LTEA) Assay for CYP2C19 using HepaRG (AID 2283482). An outline of the steps:
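Human HepaRG liver cells received test chemicals for 48 h (highest 100 uM, half-log dilutions in 0.5% DMSO). CYP2C19 mRNA induction or loss is read by multiplexed qRT-PCR and fitted in both directions versus vehicle.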

Read-out in the next assay: CYP2C8 (gene 1558)
The assay is described as follows: LTEA_HepaRG_CYP2C8: Life Technologies and Expression Analysis (LTEA) Assay for CYP2C8 using HepaRG (AID 2283483). An outline of the steps: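 HepaRG (human liver line), 48 h chemical exposure, 8-pt half-log series from 100 uM, 0.5% DMSO vehicle. Readout: CYP2C8 transcript by qRT-PCR, housekeeping-normalized. Bidirectional fit vs DMSO baseline.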

Read-out in the next assay: CYP2C9 (gene 1559)
The assay is described as follows: LTEA_HepaRG_CYP2C9: Life Technologies and Expression Analysis (LTEA) Assay for CYP2C9 using HepaRG (AID 2283484). A digest of the protocol: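 HepaRG, 48 h dosing, 8-pt half-log series, top 100 uM, 0.5% DMSO vehicle. Read-out: CYP2C9 transcript by TaqMan qRT-PCR, housekeeping-normalized (ACTB/GAPDH/POLR2A). Gain or loss fitted vs DMSO baseline.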

Read-out in the next assay: CYP2E1 (gene 1571)
Description: LTEA_HepaRG_CYP2E1: Life Technologies and Expression Analysis (LTEA) Assay for CYP2E1 using HepaRG (AID 2283485). An outline of the steps:
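Readout is qRT-PCR of CYP2E1 mRNA, normalized to three housekeeping genes and fitted bidirectionally against 0.5% DMSO. HepaRG cells were dosed 48 h at eight concentrations, highest 100 uM with half-log dilutions.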

Read-out in another assay: CYP4A11 (gene 1579)
The assay is described as follows: LTEA_HepaRG_CYP4A11: Life Technologies and Expression Analysis (LTEA) Assay for CYP4A11 using HepaRG (AID 2283486). An outline of the steps: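 Readout is CYP4A11 mRNA induction or suppression (qRT-PCR, ACTB/GAPDH/POLR2A normalization) in human HepaRG cells after 48 h chemical treatment, concentrations to 100 uM in 0.5% DMSO, fitted bidirectionally against vehicle.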

Read-out in assay [7]: Cytochrome P450 3A4 (Homo sapiens) (UniProt P08684)
Description: LTEA_HepaRG_CYP3A4: Life Technologies and Expression Analysis (LTEA) Assay for CYP3A4 using HepaRG (AID 2283487). An outline of the steps: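 HepaRG, 48 h exposure, 8-pt CRC from 100 uM (half-log), 0.5% DMSO, duplicates; serum-free induction medium. Readout: CYP3A4 mRNA, qRT-PCR, ACTB/GAPDH/POLR2A normalization. Bidirectional fit vs DMSO.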

Read-out in assay [8]: DNA damage-inducible transcript 3 (DDIT3), DDIT3 (gene 1649)
Description: LTEA_HepaRG_DDIT3: Life Technologies and Expression Analysis (LTEA) Assay for DNA damage-inducible transcript 3 (DDIT3) using HepaRG (AID 2283488). An outline of the steps:
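Cells are human HepaRG liver cells treated for 48 h with eight half-log concentrations up to 100 uM in 0.5% DMSO. Transcript levels come from qRT-PCR normalized to three housekeeping genes, with activity fitted in both directions relative to vehicle.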

Read-out in assay [9]: Pro-epidermal growth factor (Homo sapiens) (UniProt P01133)
Description: LTEA_HepaRG_EGF: Life Technologies and Expression Analysis (LTEA) Assay for Epidermal growth factor (EGF) using HepaRG (AID 2283489). A digest of the protocol: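 EGF expression changes in human HepaRG cells are scored by bidirectional fitting relative to 0.5% DMSO controls. Chemicals are tested at eight half-log concentrations up to 100 uM for 48 h in serum-free induction medium.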

Read-out in assay [10]: Early growth response protein 1 (EGR1) transcription factor, EGR1 (gene 1958)
The assay is described as follows: LTEA_HepaRG_EGR1: Life Technologies and Expression Analysis (LTEA) Assay for Early growth response protein 1 (EGR1) transcription factor using HepaRG (AID 2283490). A digest of the protocol:
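HepaRG, 48 h exposure, 8-pt half-log series from 100 uM, 0.5% DMSO vehicle; EGR1 transcript by TaqMan qRT-PCR (Fluidigm array), housekeeping-normalized; bidirectional fit relative to DMSO baseline.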

Read-out in assay [11]: Ezrin (EZR), EZR (gene 7430)
Description: LTEA_HepaRG_EZR: Life Technologies and Expression Analysis (LTEA) Assay for Ezrin (EZR) using HepaRG (AID 2283491). An outline of the steps: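 Read-out is EZR transcript level by qRT-PCR, normalized to three housekeeping genes and fitted bidirectionally against the DMSO control. Human HepaRG cells received test chemicals for 48 h at eight half-log concentrations up to 100 uM in 0.5% DMSO.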

Read-out in assay [12]: Cytochrome P450 3A7 (Homo sapiens) (UniProt P24462)
Description: LTEA_HepaRG_CYP3A7: Life Technologies and Expression Analysis (LTEA) Assay for CYP3A7 using HepaRG (AID 2283492). A digest of the protocol: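 Cells were thawed, plated, cultured 48 h, then treated for a further 48 h with chemicals (eight-point half-log series from 100 uM, 0.5% DMSO). RNA was isolated and CYP3A7 expression quantified by qRT-PCR normalised to ACTB, GAPDH and POLR2A.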

Read-out in the next assay: CYP3A5 (gene 1577)
Description: LTEA_HepaRG_CYP3A5: Life Technologies and Expression Analysis (LTEA) Assay for CYP3A5 using HepaRG (AID 2283493). An outline of the steps:
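Human HepaRG hepatic cells receive 48 h chemical treatment at eight concentrations (half-log steps from 100 uM) in 0.5% DMSO. Expression of CYP3A5 is quantified by Fluidigm qRT-PCR and normalized to three reference genes.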

Read-out in assay [13]: Fatty Acid-Binding Protein 1 (FABP1), FABP1 (gene 2168)
Description: LTEA_HepaRG_FABP1: Life Technologies and Expression Analysis (LTEA) Assay for Fatty Acid-Binding Protein 1 (FABP1) using HepaRG (AID 2283494). A digest of the protocol: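 qRT-PCR readout of FABP1 transcript (normalized to three housekeeping genes) after 48 h chemical exposure of HepaRG cells; eight concentrations, half-log steps, max 100 uM, 0.5% DMSO vehicle; gain or loss fitted relative to DMSO baseline.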

Read-out in assay [14]: Cytochrome P450 (CYP24A1), CYP24A1 (gene 1591)
The assay is described as follows: LTEA_HepaRG_CYP24A1: Life Technologies and Expression Analysis (LTEA) Assay for Cytochrome P450 (CYP24A1) using HepaRG (AID 2283478). An outline of the steps: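 Human liver HepaRG cultures receive each chemical for 48 h across an eight-point half-log series topping at 100 uM in 0.5% DMSO. Induction or suppression of CYP24A1 mRNA is scored relative to vehicle after housekeeping-gene normalization.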

These results are taken from PubChem BioAssay (EPA / NIEHS).

SMILES strings stand for the structures. Activity calls are given as the source filed them. How the source made its calls: active means hit-call score of the fitted dose curve at least 0.9, where 1 is the maximum; inactive means score below 0.9.

Chain of Cytochrome P450 2C19 (Homo sapiens) (P33261 whole entry, looked up): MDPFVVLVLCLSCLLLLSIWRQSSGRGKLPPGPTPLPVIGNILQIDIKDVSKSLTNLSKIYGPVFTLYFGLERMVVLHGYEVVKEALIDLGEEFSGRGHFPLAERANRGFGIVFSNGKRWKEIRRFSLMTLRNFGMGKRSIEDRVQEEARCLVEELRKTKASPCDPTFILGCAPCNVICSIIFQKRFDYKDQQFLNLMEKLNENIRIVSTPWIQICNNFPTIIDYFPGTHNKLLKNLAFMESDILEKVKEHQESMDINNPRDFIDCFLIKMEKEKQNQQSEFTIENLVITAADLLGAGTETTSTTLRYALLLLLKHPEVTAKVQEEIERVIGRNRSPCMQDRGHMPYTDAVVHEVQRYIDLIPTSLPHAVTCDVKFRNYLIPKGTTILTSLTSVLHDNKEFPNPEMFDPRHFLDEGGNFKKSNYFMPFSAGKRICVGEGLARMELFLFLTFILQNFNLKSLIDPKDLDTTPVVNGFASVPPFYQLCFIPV
Chain of Cytochrome P450 3A4 (Homo sapiens) (P08684 whole entry, looked up): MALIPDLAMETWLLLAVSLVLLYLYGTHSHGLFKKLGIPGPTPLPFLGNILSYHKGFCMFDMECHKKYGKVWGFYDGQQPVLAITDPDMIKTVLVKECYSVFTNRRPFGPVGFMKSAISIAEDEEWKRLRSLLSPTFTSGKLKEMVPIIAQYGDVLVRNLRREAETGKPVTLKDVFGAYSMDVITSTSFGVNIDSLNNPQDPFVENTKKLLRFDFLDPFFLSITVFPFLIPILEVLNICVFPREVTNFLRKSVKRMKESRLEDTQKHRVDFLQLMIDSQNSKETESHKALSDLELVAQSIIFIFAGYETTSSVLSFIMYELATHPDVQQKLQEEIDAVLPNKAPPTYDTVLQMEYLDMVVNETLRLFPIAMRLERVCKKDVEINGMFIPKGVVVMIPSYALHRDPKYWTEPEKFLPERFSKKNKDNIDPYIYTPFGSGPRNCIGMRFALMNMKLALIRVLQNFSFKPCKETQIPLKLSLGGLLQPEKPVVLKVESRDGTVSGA
Chain of Caspase-3 (Homo sapiens) (P42574 whole entry, looked up): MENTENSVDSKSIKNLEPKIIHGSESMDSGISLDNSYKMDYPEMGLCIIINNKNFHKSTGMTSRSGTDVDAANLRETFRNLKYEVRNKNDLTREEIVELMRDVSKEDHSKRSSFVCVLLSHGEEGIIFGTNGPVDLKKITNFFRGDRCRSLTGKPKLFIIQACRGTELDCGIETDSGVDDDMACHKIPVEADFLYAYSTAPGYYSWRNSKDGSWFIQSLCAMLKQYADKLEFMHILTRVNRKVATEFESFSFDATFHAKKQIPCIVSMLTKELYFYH
Chain of Apoptosis regulator Bcl-2 (Homo sapiens) (P10415 whole entry, looked up): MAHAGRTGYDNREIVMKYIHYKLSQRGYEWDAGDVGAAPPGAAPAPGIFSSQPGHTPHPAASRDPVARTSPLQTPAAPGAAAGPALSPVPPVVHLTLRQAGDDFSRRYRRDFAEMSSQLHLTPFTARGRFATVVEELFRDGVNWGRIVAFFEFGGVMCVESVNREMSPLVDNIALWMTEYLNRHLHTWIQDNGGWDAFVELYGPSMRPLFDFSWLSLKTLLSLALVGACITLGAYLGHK
Chain of Cytochrome P450 3A7 (Homo sapiens) (P24462 whole entry, looked up): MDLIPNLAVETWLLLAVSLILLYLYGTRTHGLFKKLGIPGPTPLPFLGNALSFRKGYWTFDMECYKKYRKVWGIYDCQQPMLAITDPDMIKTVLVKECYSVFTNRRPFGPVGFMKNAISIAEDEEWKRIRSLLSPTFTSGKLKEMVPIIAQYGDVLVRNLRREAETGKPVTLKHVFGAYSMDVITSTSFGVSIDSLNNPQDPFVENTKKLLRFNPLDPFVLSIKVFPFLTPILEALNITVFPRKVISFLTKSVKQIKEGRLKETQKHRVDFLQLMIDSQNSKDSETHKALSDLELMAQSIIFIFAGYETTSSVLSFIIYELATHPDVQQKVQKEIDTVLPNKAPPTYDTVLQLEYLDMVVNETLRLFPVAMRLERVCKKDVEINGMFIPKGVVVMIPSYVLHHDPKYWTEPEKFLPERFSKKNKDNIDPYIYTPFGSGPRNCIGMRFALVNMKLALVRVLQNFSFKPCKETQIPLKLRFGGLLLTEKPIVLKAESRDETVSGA

As a reminder, the AC50 is the concentration giving half of the maximal activity seen. For `CCCCCCCCCCCC[N+](C)(C)C`, the half-maximal activity concentration (AC50) is 84.4 µM (active) in [1]; 92.4 µM (active) in assay [5]; 93.6 µM (active) in [6]; 78.4 µM (active) in the assay with CYP2C8 (gene 1558); 91.4 µM (active) with CYP2C9 (gene 1559); 94.1 µM (active) with CYP2E1 (gene 1571). The AC50 in the assay with CYP4A11 (gene 1579) is 76.2 µM (active); in assay [7], 58.6 µM (active); in assay [8] it was 78.1 µM (active); in [10], 83.9 µM (active); in assay [11] it was 83.7 µM (active); with CYP3A5 (gene 1577), 86.6 µM (active). In assay [13], the AC50 was 93.9 µM (active). The result (in [2]; with Caspase-3 (Homo sapiens); in assay [3]; in assay [4]; in assay [9]; in [12]) was inactive.

Regarding `CCCCCc1ccc(N)cc1`, the outcome (in assay [1]; in [2]; in the assay with Caspase-3 (Homo sapiens); in assay [4]; in assay [6]; in the assay with CYP2C9 (gene 1559)) was inactive. The outcome (in the assay with CYP2E1 (gene 1571); with CYP4A11 (gene 1579); in assay [7]; in [8]; in [9]; in [10]) was inactive. In addition, the outcome (in assay [11]; in [12]; in the assay with CYP3A5 (gene 1577); in assay [13]) was inactive. The concentration at half-maximal activity (AC50) was 30.3 µM (active) in [3], 18.8 µM (active) in [5] and 18.7 µM (active) with CYP2C8 (gene 1558).

As to `CN(C[C@@H](CC[N+]12CCC(C3CCCCC3)(CC1)CC2)c1ccc(Cl)c(Cl)c1)C(=O)c1cc(C(F)(F)F)cc(C(F)(F)F)c1`, the molecule was called inactive (in assay [1]; in [2]; in the assay with Caspase-3 (Homo sapiens); in assay [14]; in [9]; in [11]). The AC50 was 11.5 µM (active) in [3]; 18 µM (active) in assay [5]; 29.9 µM (active) in assay [6]; 25.4 µM (active) with CYP2C8 (gene 1558); 12.9 µM (active) with CYP2C9 (gene 1559); 21.1 µM (active) in the assay with CYP4A11 (gene 1579). Moreover, the half-maximal activity concentration (AC50) in assay [7] is 30.9 µM (active); in assay [8], 12.1 µM (active); in [10], 54.4 µM (active); with CYP3A5 (gene 1577), 68.8 µM (active); in [13] it was 12.5 µM (active).
